# Results taken from PubChem BioAssay.
# Activity calls are given as the source filed them.
# How the values were obtained:
# [1] = optical density shifts of acrAB sulA E. coli – strain DRC41, OD650, 48 h, E. coli filamentation inducer project, primary screen (AID 1152); details: higher = more signal, called active from +8 up or from −8 down;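 also: E. coli MC1000 strain DRC41 lacking acrAB efflux pump and sulA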
# [2] = probe aLefty1 binding on compound microarray – biochemical, small-molecule microarray, 635/667 nm fluorescence, primary screen (AID 1153); details: higher = more signal;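 also: score merges spot fluorescence with signal-to-noise ratio from the scanned slide images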
# [3] = plasmodial surface anion channel blockers, osmotic lysis – cell-based, P. falciparum Indochina, OD700, 1 h, primary screen (AID 1154); details: P. falciparum Indochina infected RBC osmotic lysis, higher = more signal, called active from +8 up or from −8 down
# [4] = plasmodial surface anion channel blockers, osmotic lysis – cell-based, P. falciparum Indochina, OD700, 2 h, primary screen (AID 1155);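 also: lysis reports solute entry through the parasite surface anion channel PSAC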; details: P. falciparum Indochina infected erythrocytes, higher = more signal, called active from +8 up or from −8 down
# [5] = changes in parasitized red cell lysis, either direction – P. falciparum Indochina, OD700, 3 h, PSAC antagonist project, primary screen (AID 1156); details: P. falciparum-infected erythrocytes, osmotic lysis, higher = more signal, called active from +8 up or from −8 down
# [6] = plasmodial surface anion channel blockers, osmotic lysis – cell-based, P. falciparum Indochina, OD700, 18 h, primary screen (AID 1157); details: P. falciparum Indochina infected erythrocytes, osmotic lysis OD700, 18 h; higher = more signal, called active from +8 up or from −8 down
# [7] = S6 kinase pathway phospho-S6 level changes – cell-based, A549, cytoblot, luminescence, serum-stimulated, primary screen (AID 1158); details: 5 h, higher = more signal;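 also: serum-stimulated A549 lung adenocarcinoma cells; signal is phosphorylated S6 detected by cytoblot immunostaining with HRP secondary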
# [8] = target: NADPH oxidase 2 (Homo sapiens) (UniProt P04839); test: compounds shifting NOX2 Amplex Red fluorescence – cell-based, HEK293-NOX2, PMA-stimulated, NOX inhibitor project, primary screen (AID 1159); details: 45 min, higher = more signal, called active from +8 up or from −8 down; also: test concentration not given here
# Chain of NADPH oxidase 2 (Homo sapiens) (P04839 whole entry, looked up): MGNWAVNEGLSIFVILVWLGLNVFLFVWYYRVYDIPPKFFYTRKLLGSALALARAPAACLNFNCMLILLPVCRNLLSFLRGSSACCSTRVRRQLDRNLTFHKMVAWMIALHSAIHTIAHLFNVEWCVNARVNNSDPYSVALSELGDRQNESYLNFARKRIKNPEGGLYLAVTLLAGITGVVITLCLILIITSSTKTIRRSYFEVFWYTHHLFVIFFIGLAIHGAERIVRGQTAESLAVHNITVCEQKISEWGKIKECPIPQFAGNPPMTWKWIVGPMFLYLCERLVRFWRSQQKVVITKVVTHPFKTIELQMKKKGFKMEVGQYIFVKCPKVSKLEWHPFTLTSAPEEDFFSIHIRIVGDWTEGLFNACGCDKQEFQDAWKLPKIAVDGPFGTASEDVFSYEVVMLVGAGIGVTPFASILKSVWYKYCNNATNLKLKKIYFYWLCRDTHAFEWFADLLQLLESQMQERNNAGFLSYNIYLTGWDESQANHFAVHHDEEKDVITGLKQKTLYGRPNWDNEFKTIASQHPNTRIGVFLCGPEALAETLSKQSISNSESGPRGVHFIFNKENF
# [9] = target: NADPH oxidase 4 (Homo sapiens) (UniProt Q9NPH5); test: compounds shifting NOX4 Amplex Red fluorescence – cell-based, HEK293-NOX4, tetracycline-induced, NOX inhibitor project, primary screen (AID 1160); details: HEK293-NOX4, Amplex Red H2O2 fluorescence, 45 min; higher = more signal, called active from +8 up or from −8 down
# Chain of NADPH oxidase 4 (Homo sapiens) (Q9NPH5 whole entry, looked up): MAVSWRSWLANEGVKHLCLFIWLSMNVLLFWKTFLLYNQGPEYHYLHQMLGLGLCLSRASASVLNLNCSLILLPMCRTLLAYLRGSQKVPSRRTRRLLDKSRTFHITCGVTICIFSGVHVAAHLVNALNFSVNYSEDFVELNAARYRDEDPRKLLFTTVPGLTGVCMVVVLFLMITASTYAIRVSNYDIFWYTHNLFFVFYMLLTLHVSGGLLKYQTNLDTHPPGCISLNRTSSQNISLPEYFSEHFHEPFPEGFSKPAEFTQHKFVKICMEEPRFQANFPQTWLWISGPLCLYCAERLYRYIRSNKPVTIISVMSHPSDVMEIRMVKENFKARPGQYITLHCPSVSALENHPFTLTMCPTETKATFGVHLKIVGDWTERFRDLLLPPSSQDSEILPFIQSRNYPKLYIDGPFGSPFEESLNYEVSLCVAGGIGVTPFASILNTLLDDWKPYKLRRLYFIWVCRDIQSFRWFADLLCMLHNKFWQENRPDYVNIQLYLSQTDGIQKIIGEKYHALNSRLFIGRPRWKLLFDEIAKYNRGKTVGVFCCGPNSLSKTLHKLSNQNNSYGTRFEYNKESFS
# [10] = target: NADPH oxidase 5 (Homo sapiens) (UniProt Q96PH1); test: compounds shifting NOX5 Amplex Red fluorescence – cell-based, HEK293-NOX5, NOX inhibitor project, primary screen (AID 1161); details: HEK293-NOX5, ionomycin, 45 min, higher = more signal
# Chain of NADPH oxidase 5 (Homo sapiens) (Q96PH1 whole entry, looked up): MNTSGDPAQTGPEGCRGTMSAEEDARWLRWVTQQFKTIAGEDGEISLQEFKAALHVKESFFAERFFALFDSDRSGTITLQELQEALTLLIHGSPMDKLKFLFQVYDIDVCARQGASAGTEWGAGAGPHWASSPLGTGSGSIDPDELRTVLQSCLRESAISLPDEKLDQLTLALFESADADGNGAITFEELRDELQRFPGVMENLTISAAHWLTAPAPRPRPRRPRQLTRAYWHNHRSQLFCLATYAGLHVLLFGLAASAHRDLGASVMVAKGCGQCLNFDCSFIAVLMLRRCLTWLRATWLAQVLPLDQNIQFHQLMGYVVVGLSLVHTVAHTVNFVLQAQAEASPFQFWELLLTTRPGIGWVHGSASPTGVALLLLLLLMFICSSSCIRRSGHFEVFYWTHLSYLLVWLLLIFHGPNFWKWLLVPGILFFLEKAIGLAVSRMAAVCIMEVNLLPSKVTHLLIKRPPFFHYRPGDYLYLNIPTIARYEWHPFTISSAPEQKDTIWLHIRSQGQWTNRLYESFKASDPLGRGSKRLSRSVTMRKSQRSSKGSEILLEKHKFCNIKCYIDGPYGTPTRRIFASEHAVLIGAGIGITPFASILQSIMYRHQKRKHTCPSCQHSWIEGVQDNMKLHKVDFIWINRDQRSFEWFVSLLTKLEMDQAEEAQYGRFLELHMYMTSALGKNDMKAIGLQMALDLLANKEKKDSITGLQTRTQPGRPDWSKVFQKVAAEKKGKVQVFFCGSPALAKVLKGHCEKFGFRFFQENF
Compound,z-score [1],composite z-score [2],z-score [3],z-score [4],z-score [5],z-score [6],z-score [7],z-score [8],z-score [9],z-score [10]
COCCOC(=O)N1C(=O)[C@@]2(c3cc(C#CC4=CCCCC4)ccc31)[C@H](c1ccc(O)cc1)N1[C@H](c3ccccc3)[C@H](c3ccccc3)OC(=O)[C@H]1[C@@H]2C(N)=O,-0.623 (inactive),-0.523,2.57 (inactive),-0.403 (inactive),0.193 (inactive),-0.104 (inactive),-0.0587,0.823 (inactive),0.748 (inactive),1.03
COC(=O)c1c(CC[C@@H](CO)NC(=O)N[C@@H](C)Cn2cc(C3(O)CCCCC3)nn2)oc(C(C)=O)c1C(=O)OC,-0.244 (inactive),-0.0984,5.47 (inactive),-0.319 (inactive),1.01 (inactive),-1.01 (inactive),0.813,-6.12 (inactive),-2.61 (inactive),-2.88
[N-]=[N+]=NCc1ccccc1C[C@@]1(C(=O)NCC(O)CO)N=C(c2ccc(OCCCO)cc2)O[C@@H]1c1ccccc1N=[N+]=[N-] (stereo not given in full),0.458 (inactive),0.668,30.8 (active),28.7 (active),1.29 (inactive),7.41 (inactive),0.345,-0.00841 (inactive),1.21 (inactive),0.427
CN(C)C(=O)[C@]1(Cc2ccccc2N=[N+]=[N-])N=C(c2ccc(OCCCO)cc2)O[C@@H]1c1ccccc1,0.327 (inactive),0.112,30.2 (active),27.5 (active),2.4 (inactive),2.53 (inactive),1.38,-0.906 (inactive),-0.433 (inactive),-1.67
COC(=O)[C@@]1(Cc2ccccc2)[C@H]2c3cc(C(=O)N4CCCC4)n(CC4CC4)c3C[C@H]2CN1C(=O)c1ccccc1,-1.47 (inactive),1.54,1.15 (inactive),0.194 (inactive),1.68 (inactive),0.69 (inactive),0.222,-0.295 (inactive),-2.68 (inactive),-2.49
O=C1NC(=O)C2C1C=CC(C(O)C(c1ccccc1)c1ccccc1)N2Nc1ccc(Cl)cc1Cl (stereo not given),-1.53 (inactive),0.42,8.4 (active),2.11 (inactive),0.537 (inactive),2.49 (inactive),-1.02,-0.421 (inactive),-5.03 (inactive),-2.4
CC(C)OC(=O)C=C1C[C@@H](c2ccccc2C(F)(F)F)O[C@@H](c2ccccc2C(F)(F)F)O1,-0.66 (inactive),-0.0011,1.66 (inactive),1.55 (inactive),0.632 (inactive),0.659 (inactive),-0.491,0.441 (inactive),-0.64 (inactive),-0.774
CCOc1cc(C(O)C2C=CC3C(=O)N(c4ccccc4)C(=O)C3N2Nc2ccccc2)ccc1O (stereo not given),-0.39 (inactive),-0.103,6.39 (inactive),1.31 (inactive),-0.343 (inactive),0.949 (inactive),-0.883,-1.19 (inactive),-1.37 (inactive),-2.34
O=C1OCC=C[C@H]2OC34C=CCN(c5ccc6ccccc6c5)C(=O)[C@H]3N(CCCCCCO)C(=O)[C@@H]4[C@@H]12 (stereo not given in full),-0.0903 (inactive),0.0839,3.18 (inactive),0.0422 (inactive),0.966 (inactive),0.525 (inactive),-0.482,1.36 (inactive),0.0322 (inactive),2.12
COCCOC(=O)N1C(=O)[C@@]2(c3ccccc31)[C@H](c1ccc(O)cc1)N1[C@H](c3ccccc3)[C@H](c3ccccc3)OC(=O)[C@H]1[C@@H]2C(=O)NC[C@H](O)c1ccccc1,0.0221 (inactive),0.132,1.06 (inactive),0.664 (inactive),0.515 (inactive),0.563 (inactive),0.104,0.873 (inactive),0.0245 (inactive),0.604
COc1ccc(C(O)C2C=CC3C(=O)NC(=O)C3N2Nc2ccccn2)cc1 (stereo not given),-0.416 (inactive),0.0622,0.539 (inactive),0.874 (inactive),-0.079 (inactive),0.778 (inactive),-0.449,-0.755 (inactive),-2.56 (inactive),-1.99
C=CCC(OC(C)=O)[C@@H]1[C@@H](N(Cc2cccc3ccccc23)C(=O)c2ccc(-c3ccccc3)cc2)c2cc(OCCCO)ccc2N1C(=O)Cc1ccc(OC)cc1 (stereo not given in full),0.571 (inactive),-0.277,0.177 (inactive),-0.172 (inactive),-1.02 (inactive),0.0144 (inactive),0.904,-1.6 (inactive),0.32 (inactive),0.0661
C=CC[C@@]1(C(=O)N(C)C)N=C(c2ccc(OCCCO)cc2)O[C@@H]1c1ccccc1N=[N+]=[N-],0.722 (inactive),0.57,33 (active),28.9 (active),3.29 (inactive),8.39 (active),-0.195,-1.12 (inactive),0.475 (inactive),0.446
C#CCN(Cc1ccccc1Br)C(/C=C/c1ccccc1)CO (stereo not given),-0.585 (inactive),-0.226,12.5 (active),2.61 (inactive),-1.31 (inactive),0.696 (inactive),-0.188,0.28 (inactive),-0.157 (inactive),-2.02
CC1CC/C=C\[C@H]2OC34C=CCN(Cn5nnc6ccccc65)C(=O)[C@H]3N(C(CO)C(C)C)C(=O)[C@@H]4C2C(=O)O1 (stereo not given in full),0.532 (inactive),0.0956,2.43 (inactive),0.0805 (inactive),0.752 (inactive),0.527 (inactive),-0.174,1.09 (inactive),0.134 (inactive),2.22
CCCCCN1CC=CC23O[C@@H]4/C=C\CCCOC(=O)C4[C@H]2C(=O)N(CCCO)[C@@H]3C1=O (stereo not given in full),2.27 (inactive),-0.353,1.33 (inactive),0.212 (inactive),-1.43 (inactive),-0.678 (inactive),0.696,1.46 (inactive),0.42 (inactive),2.13
O=C(NCc1ccc(F)cc1)[C@H]1C[C@H]2C(=O)N[C@@H](Cc3ccccc3)C(=O)N2[C@H]1c1ccc(O)cc1,0.132 (inactive),-0.0601,2.64 (inactive),0.591 (inactive),-1.55 (inactive),0.498 (inactive),-0.0688,0.171 (inactive),0.301 (inactive),0.965
COC(=O)[C@@]1(Cc2ccc(OC)cc2)[C@H]2c3cc(C(=O)N(C)C)n(CCN4CNCC4=O)c3C[C@H]2CN1C(=O)c1ccccc1,-1.1 (inactive),0.249,0.143 (inactive),-0.954 (inactive),-0.163 (inactive),-2.05 (inactive),0.963,0.821 (inactive),2.29 (inactive),0.453
COc1ccc([C@H]2C[C@H]3C(Br)=C[C@@H]2C(=O)[C@]32CO2)cc1,0.834 (inactive),-0.294,1.27 (inactive),0.581 (inactive),1.23 (inactive),0.207 (inactive),-0.288,-0.0817 (inactive),0.106 (inactive),-0.837
COC(=O)[C@@]1(Cc2ccc(F)cc2)[C@H]2c3cc(C(=O)N(C)C)n(Cc4ccc(S(C)(=O)=O)cc4)c3C[C@H]2CN1C(=O)c1ccccc1,-0.367 (inactive),0.277,1.32 (inactive),0.495 (inactive),1.01 (inactive),0.739 (inactive),-0.594,0.713 (inactive),0.668 (inactive),0.274
[N-]=[N+]=NCc1ccccc1C[C@]1(C(=O)N2CCOCC2)N=C(c2ccc(OCCCO)cc2)O[C@H]1c1ccccc1N=[N+]=[N-],0.97 (inactive),0.043,30 (active),25.3 (active),2.34 (inactive),1.92 (inactive),1.73,-6.05 (inactive),-2.96 (inactive),-2.7
CC(=O)N1Cc2ccccc2C[C@@]2(COC(c3ccc(OCCCO)cc3)=N2)C1=O,2.48 (inactive),0.611,28.1 (active),13.4 (active),2.79 (inactive),1.7 (inactive),2.28,-1 (inactive),1.74 (inactive),-1.24
COCCOC(=O)N1C(=O)[C@@]2(c3cc(C#Cc4ccc(OC)cc4)ccc31)[C@H](C(N)=O)[C@H]1C(=O)O[C@H](c3ccccc3)[C@H](c3ccccc3)N1[C@@H]2c1ccccc1OCCO,-0.289 (inactive),0.358,4.42 (inactive),2.55 (inactive),-0.499 (inactive),1.59 (inactive),-0.413,2.38 (inactive),1.1 (inactive),1.44
COCCOC(=O)N1C(=O)[C@@]2(c3cc(C#CCCO)ccc31)[C@H](C(=O)Nc1nc3ccccc3s1)[C@H]1C(=O)O[C@H](c3ccccc3)[C@H](c3ccccc3)N1[C@@H]2c1ccc(OCCO)cc1,0.372 (inactive),0.352,4.19 (inactive),1.5 (inactive),0.708 (inactive),1.34 (inactive),-0.548,0.82 (inactive),0.462 (inactive),1.37
COCCCN1C(=O)[C@@]2(Cc3ccccc31)c1ccccc1C(=O)N(Cc1ccccc1C(F)(F)F)[C@H]2c1ccc(CO)cc1,-0.125 (inactive),-0.208,0.512 (inactive),0.635 (inactive),-0.101 (inactive),0.427 (inactive),0.0136,-0.767 (inactive),-0.607 (inactive),0.77
C=CCOC(=O)[C@H]1[C@@H]2C(=O)O[C@@H](c3ccccc3)[C@@H](c3ccccc3)N2[C@@H](c2ccc(OCCOC(=O)[C@@H]3C[C@@H]4C(=O)N[C@@H](CCCCN(C)C)C(=O)N4[C@@H]3c3ccc(O)cc3)cc2)[C@]12C(=O)Nc1ccc(I)cc12,-0.785 (inactive),-0.15,-0.117 (inactive),1.39 (inactive),5.33 (inactive),0.448 (inactive),-0.724,1.41 (inactive),0.74 (inactive),-0.496
